In PubChem BioAssay AID1347426 (Functional Genomics Laboratory (NCATS/FGL), 2020):
Hit rate of the full screen: of about 31,000 sequences, about 1,400 (4.5%) were called active.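 Rule for the calls: active = median seed-adjusted z-score above 1 or below -1; inactive = the rest.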 The sample as a whole holds a higher share of actives than the screen did.

Experiment: Novel Modifiers of Survival Motor Neuron (SMN) Protein: Gene Identification via Genome-wide siRNA Screen;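 note: luminescence tracks full-length SMN protein made from the SMN2 reporter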
Settings: HEK293T SMN2-luciferase reporter, siRNA knockdown, 72 h; actives lie on both sides
Method in brief: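 Each of three siRNAs per gene is reverse-transfected (1 pmol) into reporter HEK293T cells whose luciferase output tracks SMN protein level. After 72 h culture, ONE-Glo luminescence is control-normalized, log10-transformed and MAD-standardized; Common Seed Analysis deprioritizes seed-driven hits.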
With AGAGGAAGAUAGAUUUUCUTT against PFDN5 the median seed-adjusted z-score was 0.562 (inactive).
In the case of CCUUCUGAAAGAACGCAAATT against ABCA8, the median seed-adjusted z-score is reported as -0.666 (inactive).
For ACUUCAACAUGACCAAAAATT against PPARD, the median seed-adjusted z-score was 0.0283 (inactive).
For GAGCGACUUUGAUCACCAUTT against PANK2, the median seed-adjusted z-score was 0.121 (inactive).
For GGCUUUUACCCGCAUGUCATT against ZNF460, the median seed-adjusted z-score was -0.302 (inactive).
For GAGAAACUAGAAUACAGAATT against ADPRH, the median seed-adjusted z-score was -0.406 (inactive).
In the case of GGUCUUUACUGGAUUCAGATT against SERINC3, the median seed-adjusted z-score is reported as 0.29 (inactive).
In the case of UCAUCUUCUUUGACCCAGATT against HNF4A, the median seed-adjusted z-score is reported as -0.0274 (inactive).
With ACAAGACUUAUGCAAGAUATT against XRCC6BP1 the median seed-adjusted z-score was 0.128 (inactive).
In the case of CCAAGAUGAGUAUAAAACATT against HRC, the median seed-adjusted z-score is reported as 1.06 (active).
In the case of CCAGAUUGCUAGUAUCUCATT against TRAK1, the median seed-adjusted z-score is reported as 0.298 (inactive).
In the case of CAGACUGAAGGGUUCCGAATT against MLH3, the median seed-adjusted z-score is reported as 0.228 (inactive).
In the case of CAGUGAAUCUUGGUUGUAATT against TBP, the median seed-adjusted z-score is reported as -1.25 (active).
In the case of GAUACUCAGAAGUUGAUAATT against MYSM1, the median seed-adjusted z-score is reported as -0.116 (inactive).
For GCAUCGAAUUUGCAGAACATT against PNN, the median seed-adjusted z-score was 1.29 (active).
For CGGUGACCAUAGUACAACATT against FOXK2, the median seed-adjusted z-score was -0.348 (inactive).
In the case of CAAUGAUCCCGGGCAUUUATT against RPP21, the median seed-adjusted z-score is reported as -1.09 (active).
For GAAUCAAUAUAAUCUAGCATT against UBE2Q2, the median seed-adjusted z-score was 0.146 (inactive).
For CCCUCAUCAAGAACUUUCATT against S100A14, the median seed-adjusted z-score was 0.0172 (inactive).
In the case of GAUGCAUCAUCUGAAUAAATT against CPA6, the median seed-adjusted z-score is reported as 0.343 (inactive).
With AGAAUAAGUUCAAACAGGATT against RAB4B the median seed-adjusted z-score was -0.207 (inactive).
For GAAUCUAUGAGAUGAACAATT against LDB2, the median seed-adjusted z-score was -0.0847 (inactive).
In the case of GGACAACAGUCGGUCGAAUTT against ANP32C, the median seed-adjusted z-score is reported as -0.421 (inactive).
With CACCCAACACCAAACUGUATT against HSPB6 the median seed-adjusted z-score was 0.394 (inactive).
With AAAUUCCCGUCAUUGAAAATT against SNRPA1 the median seed-adjusted z-score was -2.71 (active).
For GGAUCAUGACCUAUGCUAATT against AKAP3, the median seed-adjusted z-score was 0.0138 (inactive).
With GGAAUUCGAUGGGAACUUUTT against CACHD1 the median seed-adjusted z-score was 0.119 (inactive).
For CUAUAAAUGUAAACGAUGUTT against ZNF442, the median seed-adjusted z-score was 1.06 (active).
With GAACUUAUAAGUGCAGCAATT against ZNF547 the median seed-adjusted z-score was 0.099 (inactive).
With GGCUGUAACGUGAACAUCATT against DAPK1 the median seed-adjusted z-score was 0.27 (inactive).
For GCAUGCUGUUAGCCGAUAATT against TOMM70A, the median seed-adjusted z-score was 0.0717 (inactive).
In the case of GGAAGUGCCCAGUGACUUATT against SLPI, the median seed-adjusted z-score is reported as 0.274 (inactive).
With CCUGGAAAGUACUCUAGAATT against PGS1 the median seed-adjusted z-score was 1.36 (active).
With GAAUGUUGACUCUACUGCATT against POLR3K the median seed-adjusted z-score was 0.504 (inactive).
For CGUAAAACCCAUCAAGUUUTT against B3GALNT1, the median seed-adjusted z-score was 0.128 (inactive).
With CAGUGGACUUCCAACCCAATT against SF3A1 the median seed-adjusted z-score was -1.09 (active).
For CAGUUGAUUUAAGAGGUAATT against PRPF4B, the median seed-adjusted z-score was -2.29 (active).
In the case of GCCCGUCUAUGACAAGAAATT against RELB, the median seed-adjusted z-score is reported as 1.16 (active).
With CCCUAUCAAUUUCUAUGGATT against MPP4 the median seed-adjusted z-score was 0.13 (inactive).
For GGAAAUAUGCGGCUACGGATT against NADSYN1, the median seed-adjusted z-score was 0.217 (inactive).
For AGAUGGAGUUUGAUCCUAATT against POLR2G, the median seed-adjusted z-score was -4.19 (active).
In the case of GGAUGUAGCUGUCAACUGUTT against HSD17B10, the median seed-adjusted z-score is reported as -0.355 (inactive).
In the case of GAGUCAACCCAUACAUUAATT against PLS1, the median seed-adjusted z-score is reported as -0.0715 (inactive).
In the case of CUUGAUGACUCUAAACCUATT against RUNX2, the median seed-adjusted z-score is reported as 0.335 (inactive).
With CGAGGACAUUGAUAACGAATT against CCNB2 the median seed-adjusted z-score was 0.0328 (inactive).
For GGAAAGAACUACCUCCUGATT against TREH, the median seed-adjusted z-score was 0.396 (inactive).
For GGAAACCAGUGGAUAUUAATT against F11, the median seed-adjusted z-score was -0.0319 (inactive).
For GCCCGUCUGCAGUACCUAATT against ADAP2, the median seed-adjusted z-score was -1.1 (active).
With GAGUUGUCGACACCACUUATT against PROS1 the median seed-adjusted z-score was 0.436 (inactive).
With CCCUAUCCAUGUUCCAUGUTT against HDAC10 the median seed-adjusted z-score was -0.165 (inactive).
With GCUCGUGAUUGAUGCUGCATT against NGB the median seed-adjusted z-score was 0 (inactive).
With CUUCGUAUGUUUACAAGAATT against GUCY2C the median seed-adjusted z-score was -0.0181 (inactive).
With GGACACUAUAAGAAAGGAATT against FNTA the median seed-adjusted z-score was 1.04 (active).
For UGAAAGGACUGGAGUCCAATT against OLFM1, the median seed-adjusted z-score was -0.103 (inactive).
For CUAUAUCUCCAACACUUUUTT against SMARCD3, the median seed-adjusted z-score was 0.247 (inactive).
In the case of CAGUCAACCUGAUUUGAGATT against SOX7, the median seed-adjusted z-score is reported as -0.387 (inactive).
In the case of CCAUCCCACUGGUCACAUUTT against SLC7A8, the median seed-adjusted z-score is reported as -0.134 (inactive).
In the case of GUAACUUCCUAUUCACCAATT against EPAS1, the median seed-adjusted z-score is reported as -0.166 (inactive).
With GGUAAAGUUUUACAGCAUUTT against MTCH2 the median seed-adjusted z-score was -0.168 (inactive).
For GGUUCUUGCUUACACUCUUTT against ESSPL, the median seed-adjusted z-score was 0.328 (inactive).
In the case of AGAUUGUCCUCAACUUCAATT against NRP2, the median seed-adjusted z-score is reported as 0.477 (inactive).
In the case of GAGAUGAACCGGAACAUCATT against LOC650864, the median seed-adjusted z-score is reported as 0.214 (inactive).
In the case of GCAAGUCCCUGUACUAUUATT against ANXA2, the median seed-adjusted z-score is reported as 0.499 (inactive).
For GGAUGAGUACAGAUUUACATT against CLPX, the median seed-adjusted z-score was -0.0436 (inactive).
With CAUUAAAGGUUUACCCAAUTT against IDH1 the median seed-adjusted z-score was 0.421 (inactive).
In the case of GCACCGAGCUUUACAGUGUTT against LARP1, the median seed-adjusted z-score is reported as 0.251 (inactive).
With GAAAUGACCUUAUUAGUCATT against RYK the median seed-adjusted z-score was -0.446 (inactive).
In the case of CAUUAACCAGUGAACGCAATT against AADAT, the median seed-adjusted z-score is reported as 0.0891 (inactive).
With AGAUGUACAACGACCCAAATT against AGBL4 the median seed-adjusted z-score was 0.487 (inactive).
With CCUUAUCCGAGAAUACAUUTT against TUBAL3 the median seed-adjusted z-score was 1.05 (active).
For GAGAUAUUUGAGUCGUUAATT against GBP7, the median seed-adjusted z-score was 0 (inactive).
For CUCUAGUCGCGUCAAGUUUTT against NISCH, the median seed-adjusted z-score was -0.0757 (inactive).
With CCAUGUGAUUAUGUACUCATT against ELOVL4 the median seed-adjusted z-score was 0.166 (inactive).
For CCAUCCUUCAGGCGAAUUATT against ACTR8, the median seed-adjusted z-score was -0.366 (inactive).
With AGAGCUAUGCUUUAGGUCUTT against S100A2 the median seed-adjusted z-score was -0.0951 (inactive).
For CUGCCGCAAUGACAACAAATT against TRIM42, the median seed-adjusted z-score was -0.153 (inactive).
For GAGCCGCUGGUGUAUCUUUTT against TLR4, the median seed-adjusted z-score was 0.113 (inactive).
In the case of CAUCUGACCCUAACUGAAATT against ZMYND10, the median seed-adjusted z-score is reported as 0.255 (inactive).
In the case of UGACGACACUGACCGCAGATT against UBE2S, the median seed-adjusted z-score is reported as 0.348 (inactive).
With GAAAAUCACCAAAACAUACTT against WHSC1 the median seed-adjusted z-score was 1.17 (active).
With GAACAUCUCUUGUGGUAUUTT against SLC22A16 the median seed-adjusted z-score was 0.0878 (inactive).
For CAAUUAAGUUGGAUCCUUUTT against WARS2, the median seed-adjusted z-score was 0.21 (inactive).
With GAUGAUCGCUUCAACCUGATT against DDX6 the median seed-adjusted z-score was 1.12 (active).
In the case of CAAGAAUGACUGUGAUGAATT against PLA2G12A, the median seed-adjusted z-score is reported as 0.139 (inactive).
With GGAGAGGAUUAUUUCCGCATT against SDR9C7 the median seed-adjusted z-score was 0 (inactive).
With UCCAGACUCUGGUCACCAATT against CREB3L1 the median seed-adjusted z-score was 0.708 (inactive).
For GCAUCAGGGUCAUGGUUCATT against SCNN1D, the median seed-adjusted z-score was -1.8 (active).
With CCUUGACUGUGGACAACAATT against PURA the median seed-adjusted z-score was -0.0185 (inactive).
In the case of GGUCCUCAUUGAAAACGAATT against BTBD11, the median seed-adjusted z-score is reported as -0.00434 (inactive).
With GAGACAAACUAAUUGAGAATT against PPP1R8 the median seed-adjusted z-score was -0.029 (inactive).
With GCAAUGCACUGACGGAUAUTT against EFEMP1 the median seed-adjusted z-score was 0.0157 (inactive).
For GCACUGGAGAAGUAUGUGATT against ALOX12B, the median seed-adjusted z-score was 0.0071 (inactive).
In the case of CCACCUUCGAUGUUCCCAUTT against HMG20B, the median seed-adjusted z-score is reported as 0.231 (inactive).
With UGACUUUCCUCUCUACGGUTT against SLC10A3 the median seed-adjusted z-score was -0.25 (inactive).
With GAUUACUUCUUGACUAUCATT against OCRL the median seed-adjusted z-score was -0.545 (inactive).
With GCUGUGAUCUCAUGGAUCATT against KLHL3 the median seed-adjusted z-score was -0.237 (inactive).
In the case of GAAGGUGUUUCAUACGAAUTT against SIPA1L1, the median seed-adjusted z-score is reported as 0.0925 (inactive).
For GCACCUUCCUGCUAAGAUUTT against STAT3, the median seed-adjusted z-score was 0 (inactive).
In the case of GGAGACAUCUGACCCAGCATT against ARHGAP9, the median seed-adjusted z-score is reported as 0 (inactive).
With CUAUGACGACUUAUCCAAATT against ATP5A1 the median seed-adjusted z-score was -0.974 (inactive).
In the case of CAAUCUACCUAAUCAAGCUTT against ROD1, the median seed-adjusted z-score is reported as 0.42 (inactive).
For GGAUGUUUUCCGGUUCAUATT against LOC4951, the median seed-adjusted z-score was 0.0691 (inactive).
In the case of AAUGGAACCUGUAAGUGUATT against GCN5L2, the median seed-adjusted z-score is reported as 0.013 (inactive).
In the case of GAGUUCACCCAGAUCGAAATT against CHMP6, the median seed-adjusted z-score is reported as -1.81 (active).
For AAAUCUCAAUGGUCGCUAUTT against FCN3, the median seed-adjusted z-score was -0.112 (inactive).
For GUAUCGAAGUGGAGACAAUTT against NELL1, the median seed-adjusted z-score was -0.466 (inactive).
In the case of GCAUGUACCAGGUUCAGUATT against LRFN1, the median seed-adjusted z-score is reported as 0.605 (inactive).
For GGGUUCCAGUAACCAGUGATT against RPP21, the median seed-adjusted z-score was -1.09 (active).
